Out of some 69,000 compounds screened, about 8,600 (12%) showed an effect of 50% or more. Only a selection was taken, and strong results are over-represented in it overall.

The values below come from ChEMBL document CHEMBL4513216, “Probing the Open Global Health Chemical Diversity Library for Multistage-Active Starting Points for Next-Generation Antimalarials” (ACS Infect Dis, 2020).

For the experiment, the system named is Plasmodium berghei. As to the kind of experiment: Screen against P. berghei liver stage (PbLuc), transformed with Luciferase, at 10uM. It is filed as functional, HepG2. The following applies: tested at 10 uM.
Turning to `O=C1CN(c2ccc(CNc3cncc(-n4cccn4)n3)cc2)CCN1`, the INHIBITION was 40.5%. As to `CCc1cnc(C)nc1NC1CC(=O)N(CC)C1` (stereo not given), the INHIBITION turned out to be 14.9%.

In the case of `O=C(NCCC1=CCCCC1)c1cc(-c2ccc(O)cc2)n[nH]1`, the INHIBITION came to 52.6%. For `NCC1(c2cccc(Br)c2)CCOCC1` the value was -51.5%; for `COCCN(Cc1ccc(F)cc1Cl)C(=O)c1csnn1`, 39.5%; for `CN(Cc1nc(N)c2ccccc2n1)CC1CCCN1c1cccnn1` (stereo not given), 11.8%.

With `COCC(=O)NC(C)c1sc(-c2ccccc2F)nc1C` (stereo not given), the INHIBITION was found to be 84.2%.

Consider `Nc1cc2c(nn1)CCN(C(=O)c1cccnc1Oc1ccccc1)C2`, for which the INHIBITION came to -18.7%. For `COc1ccc2c(c1)nc1n2[C@@H](CNCc2ccccc2)COC1` the value was 43.1%; for `COc1cccc(CCC2CCCN(Cc3ncc[nH]3)C2)c1` (stereo not given), 65.7%.

For `Cc1ncsc1C(=O)OCC1CCN(c2ccccc2)C1` (stereo not given), the INHIBITION was determined as 89.4%.

For `OC(CN(Cc1ccccc1)Cc1ccon1)c1ccco1` (stereo not given), the INHIBITION is -21%.

For the compound `Cc1cc(CNCc2c(C(C)C)nn(C)c2N2CCOCC2)no1`, the INHIBITION was 28.8%.

Regarding `CNc1nc(C2CCCCN2C(=O)C(C)(C)OC)nc2c1CN(C)CC2` (stereo not given), the INHIBITION is given as 38.2%.

As for `Cc1noc(C)c1CCc1nc(C2CCOC2)no1` (stereo not given), the INHIBITION was found to be -94.3%. For `Cc1ccc2cc(C3(O)CCN(C(=O)CSC(C)C)CC3)ccc2n1` the value was 81.6%; for `Cc1nc(C2CCCN2C(=O)CCn2cncn2)no1` (stereo not given), -85%; for `Cc1cccc(CN2C(=O)CCC23CCN(Cc2nccn2C)CC3)n1`, 37.2%. For the compound `CCS(=O)(=O)N1CCc2c(cccc2NCc2ncc[nH]2)C1`, the INHIBITION is given as 27.6%. For `Cc1csc(NC(=O)c2ccc(NC(=O)N3CCOCC3)cc2)n1` the value was -37.4%; for `CCC1CN(CCCNS(C)(=O)=O)c2ccccc2O1` (stereo not given), 50.1%. In the case of `Cc1nn(-c2ccccc2)cc1C(=O)N1CCCC(n2ccnc2C)C1` (stereo not given), the INHIBITION was 27.6%. In the case of `Cc1cc(C(=O)N2CC[C@@]3(O)CCN(C(=O)N4CCCC4)C[C@H]3C2)no1`, the INHIBITION was 1.74%. `COc1ccc(C)cc1CNCc1ccc(-n2nc(C)cc2C)nc1`: the INHIBITION was 18.6%. For `Cc1nnc(C(C)Nc2cccc(COCCOC(C)C)c2)o1` (stereo not given) the value was 21.5%; for `Cc1ccnc(C(NC(=O)c2ccc(O)nc2C)C2CC2)n1` (stereo not given), 2.65%; for `Cc1ccc(N2CCO[C@@H]3CN(Cc4cccc(C)n4)CC[C@@H]3C2)nn1`, 52.3%. For `COc1ccc(C(=O)N2CCCC(n3cncn3)C2)nn1` (stereo not given) the value was 8.64%; for `c1cc(CNCc2ccnc(N3CCCCC3)c2)c2c(c1)OCCCO2`, 70.1%; for `CNC(=O)c1cc2c(nc1NCC1CC1)CCNCC2`, 9.72%. For `Cc1nnc(C(C)Nc2cccc(COCC(F)(F)C(F)F)c2)o1` (stereo not given), the INHIBITION was 57.4%.

For the compound `CC(Nc1ncnc2c1CCNC2)c1ccc2c(c1)CCCC2` (stereo not given), the INHIBITION was 88.6%. Regarding `Cc1ccc(C2(CN3CCN(Cc4cncn4C)CC3)CC2)cc1`, the INHIBITION is -32.7%.

With `Cc1cc(NC(=O)C(c2cccc(F)c2)N2CCOCC2)sn1` (stereo not given), the INHIBITION stood at -22.8%. On to `COc1cc(C(=O)N(C)Cc2nccn2CC(F)(F)F)ccc1C`, for which the INHIBITION was 10.7%. As for `CNC(=O)CN(C)c1nc(-c2ccc(C(N)=O)cc2)nc2c1CCNC2`, the INHIBITION came out at 10.3%.

Consider `O=C(Cc1ccon1)Nc1cncc(Br)c1O`, for which the INHIBITION worked out at -9.23%. As to `COc1cc(Br)c(CNC2CCCNC2=O)cc1OC` (stereo not given), the INHIBITION is given as 36.5%. For `O=C(NCC1(O)COCCN(Cc2cccc(O)c2)C1)c1cnccn1` (stereo not given), the INHIBITION is given as -25.3%. For `Cn1cc(C(=O)NCc2cn3c(n2)CN(CC2CCOCC2)CC3)cn1` the value was 9.54%; for `CSc1nnc(C2CCN(C(=O)N3CCCC3)CC2)n1C(C)C`, 20.09%. For `CCC(C)(CC)NC(=O)COc1nn(C)c2nc(C)cc(C)c12` the value was 48.1%; for `O=C(NCCN1CCOCC1)N(CCCO)C1CCCc2ccccc21` (stereo not given), 18.3%; for `CCC(=O)N1CCC2(CC1)COc1ccccc1S(=O)(=O)N(C)C2`, -0.182%. On to `CC(C)c1ccc(OCCC(=O)N2CCCC(C(N)=O)C2)cc1` (stereo not given), for which the INHIBITION was found to be 4.18%. For `CCCn1cc(-c2cc(-c3c[nH]cn3)c(C#N)c(N)n2)c(C)n1` the value was -8.47%.

For `COCCN1CCCC1Cn1nc(C)cc1C` (stereo not given), the INHIBITION stood at 32.3%. For `CCC1c2ccsc2CCN1C(=O)NCc1cccnc1OC` (stereo not given) the value was 9.383%.

On to `COc1cc2c(cc1CN1CCc3sccc3C1C)OCO2` (stereo not given), for which the INHIBITION came out at 26.7%. For `Cc1csc(C2(NC(=O)CCc3ccncc3)CCCC2)n1` the value was 20%; for `CC1COCCN1C(=O)Cc1cc(Cl)c2c(c1)OCCO2` (stereo not given), 26.8%; for `COc1ncccc1NC(=O)c1[nH]nc(C(C)C)c1Br`, -41.6%. Under `CCOc1ccc2oc(-c3cnn(C)c3C)c(O)c(=O)c2c1` stands 0.207%. Turning to `c1ccc(CN2CCOC3CNCC[C@H]32)cc1` (stereo not given in full), the INHIBITION is 55.5%.

On to `O=C(c1ccc(CNC2CCSC2)cc1)N1CCCC1` (stereo not given), for which the INHIBITION came out at -4.12%.
